This excerpt belongs to a sample that is enriched for hits.
U2OS ROS induce = cancer cell ROS induction; U2OS ROS induction, H2DCF-DA fluorescence; ROS induction (% of piperlongumine), % at 10 µM; hit rate 2% among 46,000; AID 624156; in the data active = ROS induction above about 79%, passing the limit was not always enough;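 note: 0% = DMSO vehicle median and 100% = reference compound median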
An asterisk follows results filed as active.

SMILES	U2OS ROS induce
C[C@H](CO)N1C[C@H](C)[C@H](CN(C)C(=O)Nc2ccc3c(c2)OCO3)Oc2ccc(NS(C)(=O)=O)cc2CC1=O	123*
C=CCNC(=O)[C@H]1[C@@H]2C(=O)O[C@@H](c3ccccc3)[C@@H](c3ccccc3)N2[C@@H](c2ccccc2OCCO)[C@]12C(=O)N(C(=O)OCCOC)c1ccc(C#CCC(C(=O)OC)C(=O)OC)cc12	179*
Cc1cc(C(F)(F)F)nc(SCC(=O)c2cccc([N+](=O)[O-])c2)n1	-10
CC1(C)CC(=O)C2=C(C1)N(Cc1ccc(F)cc1)C(=O)C2(NC(=O)c1cccnc1)C(F)(F)F (stereo unspecified)	-11
C[C@@H]1CN([C@H](C)CO)C(=O)CCCn2cc(nn2)CO[C@@H]1CN(C)Cc1ccc(Cl)c(Cl)c1	14
COC(=O)C1SCCN1S(=O)(=O)c1ccc(-c2cc(C(F)(F)F)on2)s1 (stereo unspecified)	0
Cc1cc(C)c(C#N)c(SCCS(=O)(=O)Cc2ccc(Cl)cc2)n1	-6
Cc1noc(C)c1NC(=O)Nc1ccc2c(c1)CC(=O)N([C@@H](C)CO)C[C@H](C)[C@H](CN(C)S(C)(=O)=O)O2	-11
COC(=O)CCCCCCC(=O)N/N=C/c1ccc(O)cc1	16
COc1ccc([Si](C)(C)[C@H]2[C@H](CCn3cc(CCO)nn3)O[C@@]3(C(=O)N(Cc4cccc(N5CCOC5=O)c4)c4ccccc43)[C@@H]2C)cc1	107*
C[C@H]1CN([C@@H](C)CO)C(=O)Cc2cc(NS(=O)(=O)c3ccc(Cl)cc3)ccc2O[C@H]1CN(C)Cc1ccc2c(c1)OCO2	14
C[C@@H]1CN([C@H](C)CO)C(=O)Cc2cc(NC(=O)Cc3cn(C)c4ccccc34)ccc2O[C@H]1CN(C)Cc1ccccc1	3
Cc1noc(C)c1S(=O)(=O)Nc1ccc2c(c1)C(=O)N([C@H](C)CO)C[C@@H](C)[C@@H](CN(C)Cc1ccc3c(c1)OCO3)O2	11
C[C@@H]1CN([C@@H](C)CO)C(=O)Cc2cc(NS(=O)(=O)c3ccccc3)ccc2O[C@@H]1CN(C)C	-3
C[C@H]1CN([C@@H](C)CO)C(=O)Cc2cc(NC(=O)Cc3cn(C)c4ccccc34)ccc2O[C@H]1CN(C)CC1CCCCC1	11
COc1ccc(-c2csc(-c3ccc(OC)cc3)n2)cc1	-14
C[C@@H]1CN([C@H](C)CO)C(=O)Cc2cc(NC(=O)CCC(F)(F)F)ccc2O[C@@H]1CN(C)Cc1ccc(-c2ccccc2)cc1	22
Cc1noc(C)c1NC(=O)Nc1ccc2c(c1)CC(=O)N([C@H](C)CO)C[C@H](C)[C@H](CN(C)Cc1ccc3c(c1)OCO3)O2	4
c1ccc(Nc2ncnc3sc4c(c23)CCCC4)cc1	103*
CSc1cccc(NC(=O)C(C)NS(=O)(=O)c2ccccc2)c1 (stereo unspecified)	-1
C[C@@H]1CN([C@H](C)CO)C(=O)Cc2cc(NC(=O)CCCCCC(=O)Nc3ccccc3N)ccc2O[C@@H]1CN(C)Cc1ccncc1	-1
CC(C)NC(=O)Nc1ccc2c(c1)CC(=O)N([C@H](C)CO)C[C@H](C)[C@H](CN(C)S(C)(=O)=O)O2	-3
C[C@@H]1CN([C@H](C)CO)C(=O)CCCn2cc(nn2)CO[C@@H]1CN(C)S(=O)(=O)c1ccccc1	104*
O=C(O)c1cnn2c(C(F)(F)F)cc(-c3ccco3)nc12	-13
Cc1nc(S(=O)(=O)NCC2CCN(Cc3ccc(OCCO)cc3)CC2)cn1C	4
SMILES	U2OS ROS induce
C=CCN1C(=O)[C@@]2(O[C@@H](CCn3cc(CCO)nn3)[C@H]([Si](C)(C)c3ccc(OC)cc3)[C@H]2C)c2cc(N3CCOC3=O)ccc21	45
O=C(c1ccc(Br)cc1)c1cc2c(cc1Br)OCCCO2	131*
O=P(Cc1ccccc1)(c1ccccc1)N(Cc1cccs1)CC1CCCO1 (stereo unspecified)	1
C[C@@H]1CN([C@H](C)CO)C(=O)c2cccc(NS(C)(=O)=O)c2O[C@@H]1CN(C)C(=O)Nc1ccc(C(F)(F)F)cc1	-2
C=CC[C@]1(C(=O)N2CCOCC2)COC(c2ccc(OCCCO)cc2)=N1	13
O=C(Oc1ccccc1)c1cccc(COC(=O)c2cc(=O)[nH]c3ccccc23)c1	26
COc1ccc(-c2nnc3c4ccccc4c(C)nn23)cc1S(=O)(=O)N1CCCCC1	23
COc1ccc(CN(C)C[C@H]2Oc3ccc(NC(=O)NC(C)C)cc3C(=O)N([C@@H](C)CO)C[C@H]2C)cc1	3
CNC[C@@H]1Oc2ccc(NS(=O)(=O)c3c(C)noc3C)cc2CC(=O)N([C@H](C)CO)C[C@H]1C	99*
O=C(N/N=C\c1ccc2ccccc2n1)c1ccccn1	7
C[C@H](CO)N1C[C@H](C)[C@H](CN(C)Cc2ccncc2)Oc2ccc(NC(=O)CCCCCC(=O)Nc3ccccc3N)cc2CC1=O	16
COc1ccc(CCNC(=O)[C@@]2(Sc3ccc(C)cc3)CC(=O)N(C(C)C)[C@@H]2c2ccc(CO)cc2I)cc1	20
ClC(=Nc1ccccc1)c1ccccc1	-8
C[C@@H]1CN([C@@H](C)CO)C(=O)c2cccc(NC(=O)CCCCCC(=O)Nc3ccccc3N)c2O[C@H]1CN(C)Cc1ccc2c(c1)OCO2	105*
COC(=O)c1ccc(/C=C2\SC(N)=NC2=O)cc1	7
C[C@@H]1CN([C@@H](C)CO)C(=O)c2cc(NC(=O)Cn3cnnn3)ccc2O[C@H]1CN(C)Cc1ccc(Oc2ccccc2)cc1	16
Cc1ccc(COc2ccc(/C=C3/C(=N)N4C=CSC4=NC3=O)cc2Br)cc1	-4
Cc1noc(C)c1S(=O)(=O)Nc1ccc2c(c1)C(=O)N([C@H](C)CO)C[C@@H](C)[C@H](CN(C)Cc1ccc(Cl)c(Cl)c1)O2	33
C=CCNC(=O)[C@H]1[C@@H]2C(=O)O[C@@H](c3ccccc3)[C@@H](c3ccccc3)N2[C@@H](c2ccccc2OCCO)[C@]12C(=O)Nc1ccc(C#CC3(O)CCCCCC3)cc12	102*
C[C@H]1CN([C@@H](C)CO)C(=O)Cc2cc(NS(=O)(=O)c3ccc(F)cc3)ccc2O[C@@H]1CN(C)Cc1ccc2c(c1)OCO2	23
COC(=O)CCCCCCC(=O)N/N=C/c1ccc(OCc2ccccc2)cc1O	13
Cc1ccc2c(C)nc(NC3=NC(C(=O)Nc4ccc(Cl)c(Cl)c4)CC(=O)N3)nc2c1 (stereo unspecified)	-10
O=C1NC(=S)S/C1=C\C=C\c1ccccc1	40
C[C@H](CO)N1C[C@H](C)[C@@H](CN(C)C(=O)Nc2ccc(F)cc2)Oc2ccc(NC(=O)Nc3ccccc3)cc2C1=O	-3
C[C@@H]1CN([C@@H](C)CO)C(=O)c2cccc(NC(=O)Nc3ccc4c(c3)OCO4)c2O[C@H]1CN(C)S(=O)(=O)c1ccccc1	-5
c1ccc2c(c1)NC(c1ccc3c(c1)CCO3)n1cccc1-2 (stereo unspecified)	50
COCCn1c(=O)c(C#N)cc2c(=O)n3ccccc3nc21	20

Screening data from PubChem.
